Reference: article PMC7862700, “An all-to-all approach to the identification of sequence-specific readers for epigenetic DNA modifications on cytosine”

Key:
Experiment in all cases: DAPPL (digital affinity profiling via proximity ligation, sequencing); 10 mM Tris-HCl pH 7.5, 50 mM NaCl, 1 mM DTT, 4% glycerol, room temperature, 30 min; GST-TFs on glutathione beads, 16-mer random dsDNA library, 0.1% formaldehyde crosslink after washing; high values mean tight binding
Conditions in all cases: protein: recombinant; tags: N-terminal GST; dsDNA, one strand shown
[1] = biological target: T1, FLI1 (Homo sapiens, UniProt Q01543 1-452)
T1 sequence: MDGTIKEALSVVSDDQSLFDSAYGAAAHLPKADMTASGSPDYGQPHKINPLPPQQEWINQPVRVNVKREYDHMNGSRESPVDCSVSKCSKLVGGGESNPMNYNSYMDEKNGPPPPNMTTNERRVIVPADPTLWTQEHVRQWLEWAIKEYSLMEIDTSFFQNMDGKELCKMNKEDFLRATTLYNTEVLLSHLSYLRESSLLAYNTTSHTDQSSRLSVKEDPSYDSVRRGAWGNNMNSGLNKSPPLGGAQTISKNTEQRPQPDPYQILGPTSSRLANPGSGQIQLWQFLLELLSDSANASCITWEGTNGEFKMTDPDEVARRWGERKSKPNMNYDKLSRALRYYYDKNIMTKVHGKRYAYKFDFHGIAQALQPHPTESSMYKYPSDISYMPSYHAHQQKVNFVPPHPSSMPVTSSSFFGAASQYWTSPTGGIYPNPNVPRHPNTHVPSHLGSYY
Outline: (§1)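 Each value of binding signal is a hexamer's read frequency for a factor divided by the same hexamer's frequency in the tag-only sample. Barcoded, bead-captured GST fusions of human transcription factors made in yeast were pooled with that sample and incubated with 200 nmole of a random double-stranded 16-mer DNA library in Tris/NaCl/DTT/glycerol buffer at room temperature for 30 min. Washing, 0.1% formaldehyde crosslinking, proximity ligation, PCR and Illumina NextSeq500 sequencing followed.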

[2] = biological target: T2, ELK1 (Homo sapiens, UniProt P19419 1-428)
T2 sequence: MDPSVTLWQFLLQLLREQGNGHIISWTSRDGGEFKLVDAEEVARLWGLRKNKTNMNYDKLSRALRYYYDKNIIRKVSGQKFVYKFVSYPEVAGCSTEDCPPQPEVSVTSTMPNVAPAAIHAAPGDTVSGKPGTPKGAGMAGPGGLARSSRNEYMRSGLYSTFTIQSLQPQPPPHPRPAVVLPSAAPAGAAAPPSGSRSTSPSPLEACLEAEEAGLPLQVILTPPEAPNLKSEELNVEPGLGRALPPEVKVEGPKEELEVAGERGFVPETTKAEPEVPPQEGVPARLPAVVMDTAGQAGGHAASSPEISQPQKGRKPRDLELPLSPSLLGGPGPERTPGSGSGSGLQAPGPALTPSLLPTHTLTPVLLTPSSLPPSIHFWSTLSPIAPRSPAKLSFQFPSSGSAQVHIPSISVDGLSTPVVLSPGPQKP
Outline: as §1

[3] = biological target: T3, GABPA (Homo sapiens, UniProt Q06546 1-454)
T3 sequence: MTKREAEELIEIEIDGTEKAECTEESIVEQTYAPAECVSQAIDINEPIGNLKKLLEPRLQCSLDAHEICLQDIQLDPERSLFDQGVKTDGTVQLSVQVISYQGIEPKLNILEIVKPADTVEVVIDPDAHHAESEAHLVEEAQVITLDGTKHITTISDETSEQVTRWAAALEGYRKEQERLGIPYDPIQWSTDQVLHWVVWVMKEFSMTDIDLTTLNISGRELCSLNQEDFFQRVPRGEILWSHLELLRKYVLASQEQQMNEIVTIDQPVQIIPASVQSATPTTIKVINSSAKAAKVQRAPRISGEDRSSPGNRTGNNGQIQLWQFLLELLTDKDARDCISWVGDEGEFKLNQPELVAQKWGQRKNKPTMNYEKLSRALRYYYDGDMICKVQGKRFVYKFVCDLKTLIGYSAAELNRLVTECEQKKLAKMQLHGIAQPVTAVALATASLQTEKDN
Outline: as §1

[4] = biological target: T4, ERG (Homo sapiens, UniProt P11308 1-479)
T4 sequence: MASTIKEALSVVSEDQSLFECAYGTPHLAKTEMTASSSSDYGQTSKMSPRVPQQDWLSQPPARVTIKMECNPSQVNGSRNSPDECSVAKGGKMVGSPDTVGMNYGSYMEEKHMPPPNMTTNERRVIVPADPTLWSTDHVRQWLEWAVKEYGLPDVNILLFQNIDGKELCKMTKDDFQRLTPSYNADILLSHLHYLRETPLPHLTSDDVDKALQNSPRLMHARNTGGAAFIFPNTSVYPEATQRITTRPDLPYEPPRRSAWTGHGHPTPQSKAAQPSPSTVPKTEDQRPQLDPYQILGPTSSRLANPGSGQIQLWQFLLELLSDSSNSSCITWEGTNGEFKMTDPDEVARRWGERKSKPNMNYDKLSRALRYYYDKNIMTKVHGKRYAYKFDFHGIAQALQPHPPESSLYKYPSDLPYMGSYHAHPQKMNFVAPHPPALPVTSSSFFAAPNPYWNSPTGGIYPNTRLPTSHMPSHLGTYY
Outline: as §1

[5] = biological target: ELF1 (Homo sapiens, UniProt P32519 1-619)
Chain of ELF1 (P32519 whole entry): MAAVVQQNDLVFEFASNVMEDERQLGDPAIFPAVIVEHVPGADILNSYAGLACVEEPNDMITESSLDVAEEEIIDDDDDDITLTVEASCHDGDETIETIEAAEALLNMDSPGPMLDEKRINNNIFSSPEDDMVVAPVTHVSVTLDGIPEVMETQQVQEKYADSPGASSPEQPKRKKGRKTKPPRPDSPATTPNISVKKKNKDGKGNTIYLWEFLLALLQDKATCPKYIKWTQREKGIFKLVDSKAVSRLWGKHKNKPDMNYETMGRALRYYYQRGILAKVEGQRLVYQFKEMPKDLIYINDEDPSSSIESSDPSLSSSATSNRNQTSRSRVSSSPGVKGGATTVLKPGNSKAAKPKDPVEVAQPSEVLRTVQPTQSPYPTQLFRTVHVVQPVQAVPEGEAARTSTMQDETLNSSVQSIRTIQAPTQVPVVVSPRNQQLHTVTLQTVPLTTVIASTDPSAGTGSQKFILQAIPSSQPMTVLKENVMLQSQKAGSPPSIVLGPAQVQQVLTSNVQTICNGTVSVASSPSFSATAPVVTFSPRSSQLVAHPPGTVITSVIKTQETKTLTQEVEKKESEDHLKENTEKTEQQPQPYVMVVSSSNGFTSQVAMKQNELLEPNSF
Outline: as §1

[6] = biological target: T5, EHF (Homo sapiens, UniProt Q9NZC4 1-300)
T5 sequence: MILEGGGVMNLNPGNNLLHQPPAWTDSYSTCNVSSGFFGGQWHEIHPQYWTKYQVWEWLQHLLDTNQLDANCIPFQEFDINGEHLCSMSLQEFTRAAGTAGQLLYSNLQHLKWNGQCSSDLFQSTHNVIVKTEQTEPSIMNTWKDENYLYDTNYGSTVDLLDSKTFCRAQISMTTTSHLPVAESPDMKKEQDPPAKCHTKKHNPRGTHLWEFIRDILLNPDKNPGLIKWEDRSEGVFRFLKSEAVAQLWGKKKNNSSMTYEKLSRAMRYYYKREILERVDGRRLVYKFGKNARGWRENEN
Outline: as §1

[7] = biological target: SPI1 (Homo sapiens, UniProt P17947 1-270)
Outline: as §1

[8] = biological target: SPIB (Homo sapiens, UniProt Q01892 1-262)
Chain of SPIB (Q01892 whole entry): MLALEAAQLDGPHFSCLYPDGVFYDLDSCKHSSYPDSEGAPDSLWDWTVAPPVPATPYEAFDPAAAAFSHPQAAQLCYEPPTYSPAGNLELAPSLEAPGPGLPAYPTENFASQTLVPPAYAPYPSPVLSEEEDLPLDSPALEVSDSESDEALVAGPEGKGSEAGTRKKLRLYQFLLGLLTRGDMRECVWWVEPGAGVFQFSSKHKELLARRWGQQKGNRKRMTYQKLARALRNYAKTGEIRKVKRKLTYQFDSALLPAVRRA
Outline: as §1

[9] = biological target: T6, ELK3 (Homo sapiens, UniProt P41970 1-407)
T6 sequence: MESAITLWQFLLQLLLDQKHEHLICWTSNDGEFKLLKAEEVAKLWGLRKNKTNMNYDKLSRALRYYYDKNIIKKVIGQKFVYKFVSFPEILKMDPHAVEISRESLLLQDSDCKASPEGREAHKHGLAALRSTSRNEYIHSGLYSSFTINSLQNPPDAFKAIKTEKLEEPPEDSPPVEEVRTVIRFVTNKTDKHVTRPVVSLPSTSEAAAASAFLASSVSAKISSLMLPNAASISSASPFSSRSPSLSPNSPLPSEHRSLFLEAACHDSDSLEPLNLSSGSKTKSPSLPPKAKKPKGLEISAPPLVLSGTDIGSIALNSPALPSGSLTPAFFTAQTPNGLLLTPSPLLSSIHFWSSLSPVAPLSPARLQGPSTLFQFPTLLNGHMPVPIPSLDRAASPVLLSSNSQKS
Outline: as §1

[10] = biological target: SPI1 (Homo sapiens, UniProt P17947 1-270); remark: listed apart in the source
Outline: as §1

Sequence | binding signal [1] | binding signal [2] | binding signal [3] | binding signal [4] | binding signal [5] | binding signal [6] | binding signal [7] | binding signal [8] | binding signal [9] | binding signal [10]
CCGCTC | 1.53 fold enrichment (6-mer frequency, TF over GST control) | 1.52 fold enrichment (6-mer frequency, TF over GST control) | 1.39 fold enrichment (6-mer frequency, TF over GST control) | 1.47 fold enrichment (6-mer frequency, TF over GST control) | 1.58 fold enrichment (6-mer frequency, TF over GST control) | 1.54 fold enrichment (6-mer frequency, TF over GST control) | 1.48 fold enrichment (6-mer frequency, TF over GST control) | 1.59 fold enrichment (6-mer frequency, TF over GST control) | 1.49 fold enrichment (6-mer frequency, TF over GST control) | 
TCTACT | 1.27 fold enrichment (6-mer frequency, TF over GST control) | 1.37 fold enrichment (6-mer frequency, TF over GST control) | 1.43 fold enrichment (6-mer frequency, TF over GST control) | 1.32 fold enrichment (6-mer frequency, TF over GST control) | 1.35 fold enrichment (6-mer frequency, TF over GST control) | 1.35 fold enrichment (6-mer frequency, TF over GST control) | 1.42 fold enrichment (6-mer frequency, TF over GST control) | 1.42 fold enrichment (6-mer frequency, TF over GST control) | 1.28 fold enrichment (6-mer frequency, TF over GST control) | 
TGTAAT | 1.27 fold enrichment (6-mer frequency, TF over GST control) | 1.2 fold enrichment (6-mer frequency, TF over GST control) | 1.2 fold enrichment (6-mer frequency, TF over GST control) | 1.2 fold enrichment (6-mer frequency, TF over GST control) | 1.18 fold enrichment (6-mer frequency, TF over GST control) | 1.15 fold enrichment (6-mer frequency, TF over GST control) | 1.15 fold enrichment (6-mer frequency, TF over GST control) | 1.25 fold enrichment (6-mer frequency, TF over GST control) | 1.26 fold enrichment (6-mer frequency, TF over GST control) | 
GCTTCC | 3.32 fold enrichment (6-mer frequency, TF over GST control) | 3.85 fold enrichment (6-mer frequency, TF over GST control) | 3.27 fold enrichment (6-mer frequency, TF over GST control) | 4 fold enrichment (6-mer frequency, TF over GST control) | 3.21 fold enrichment (6-mer frequency, TF over GST control) | 3.72 fold enrichment (6-mer frequency, TF over GST control) |  | 3.8 fold enrichment (6-mer frequency, TF over GST control) | 4.31 fold enrichment (6-mer frequency, TF over GST control) | 3.73 fold enrichment (6-mer frequency, TF over GST control)
TTTCCG | 3.86 fold enrichment (6-mer frequency, TF over GST control) | 3.68 fold enrichment (6-mer frequency, TF over GST control) | 3.28 fold enrichment (6-mer frequency, TF over GST control) | 4.93 fold enrichment (6-mer frequency, TF over GST control) | 3.41 fold enrichment (6-mer frequency, TF over GST control) | 3.75 fold enrichment (6-mer frequency, TF over GST control) |  | 3.89 fold enrichment (6-mer frequency, TF over GST control) | 4.01 fold enrichment (6-mer frequency, TF over GST control) | 3.47 fold enrichment (6-mer frequency, TF over GST control)
ACGACT | 1.27 fold enrichment (6-mer frequency, TF over GST control) | 1.28 fold enrichment (6-mer frequency, TF over GST control) | 1.36 fold enrichment (6-mer frequency, TF over GST control) | 1.24 fold enrichment (6-mer frequency, TF over GST control) | 1.19 fold enrichment (6-mer frequency, TF over GST control) | 1.17 fold enrichment (6-mer frequency, TF over GST control) | 1.27 fold enrichment (6-mer frequency, TF over GST control) | 1.17 fold enrichment (6-mer frequency, TF over GST control) | 1.24 fold enrichment (6-mer frequency, TF over GST control) | 
GGCTCA | 1.22 fold enrichment (6-mer frequency, TF over GST control) | 1.38 fold enrichment (6-mer frequency, TF over GST control) | 1.32 fold enrichment (6-mer frequency, TF over GST control) | 1.33 fold enrichment (6-mer frequency, TF over GST control) | 1.34 fold enrichment (6-mer frequency, TF over GST control) | 1.23 fold enrichment (6-mer frequency, TF over GST control) | 1.24 fold enrichment (6-mer frequency, TF over GST control) | 1.24 fold enrichment (6-mer frequency, TF over GST control) | 1.23 fold enrichment (6-mer frequency, TF over GST control) | 
